Values joined by “and” are separate entries in the source; they are usually repeats but may differ in a detail not shown here. Equal entries are not always repeated. Compounds without any hit were thinned out: in the full panel of roughly 83,000, 20% have a hit.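 Assay: single dose, 48 h. Readout: percent growth (0 = no net growth; negative = cell death). Active: <10.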 Active and inactive are the calls of the source.

For this assay, the system named is MDA-MB-468 breast. The assay is described as follows: NCI-60 one-dose screen, 48 h (100 = growth as untreated, 0 = no growth, -100 = all killed). To be noted: 10 µM unless noted.
Take `Oc1ccc(C2OCCO2)c2cccnc12`: the growth is 62.4% (inactive). Next, `COc1ccc(-c2cc(-c3cc(OC)c(OC)c(OC)c3)nc(N3CCOCC3)c2C#N)cc1`: 76% (inactive).

Take `O=C1CC(c2cccc(-c3cccnc3)c2)=Nc2ccc(Br)cc2N1`: the growth was 10.5% (inactive).

Consider `COc1ccc(-c2nc(SCC(=O)Nc3ccc(C(=O)/C=C/c4ccc(Cl)cc4)cc3)[nH]c(=O)c2C#N)cc1`, for which the growth is 39.4% (inactive). Regarding `CCc1ccc(NC(=O)N[C@@H](Cc2cccc(F)c2)C(=O)N[C@@H]2C(=O)N3CCC[C@H]3C(=O)N3CCCC[C@H]3C(=O)N[C@@H](C)C(=O)N3C[C@H](C)C[C@H]3C(=O)O[C@H]2C)c(F)c1`, the growth is -18.2% (active). On to `Clc1nc2ccccc2cc1Cn1nnc(Cc2ccccc2)n1`, for which the growth was 11.1% (inactive). Next, `O=C(O)/C=C\C(=O)Nc1cccc2ccccc12`: 92.2% (inactive) and 111% (inactive).

Take `C=CCn1c(SCC(=O)Nc2cccc(C(=O)/C=C/c3ccccc3)c2)nc2ccccc2c1=O`: the growth is 78.9% (inactive). For the molecule `CN(C)CCNC(=O)c1ccc(-c2nc3ccc4[nH]ncc4c3c3c2CCC3)cc1`, the growth was -55.3% (active). On to `Cc1c(F)cccc1NC(=O)c1sc2nc3c(cc2c1N)CCCCC3`, for which the growth was 14.8% (inactive). Next, `O=C(CSc1nnc(-c2ccc(Cl)cc2)n1-c1ccccc1)Nc1ccc(F)cc1`: 91.8% (inactive); `COc1ccc(Nc2nn3c(SCC(=O)c4ccc(C)cc4)nnc3s2)cc1`: 87.1% (inactive).

Take `CCCCCCCC/C=C\CCCCCCCCOc1ccccc1CC(=O)NCC[N+]1(C)CCCCC1`: the growth was -9.98% (active).

The record behind these values is PubChem BioAssay (NCI).
